From PubChem
In the library only some 5.4% were active in any assay of this set; here they are far more common.
AHR act = activators of human aryl hydrocarbon receptor; P35869; AHR-responsive luciferase reporter cells, luminescence; activation, % at 5 µM; actives 2.5% (n = 320,000); AID 2796; in the data active = activation above about 47%;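 note: 0% = vehicle wells and 100% = reference agonist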
FXN GAA850 act = frataxin GAA850 promoter activation; HEK293 lucGAA850 FXN promoter luciferase reporter, 24 h; percent of 10 µM SAHA response; activation, % at 6 µM; actives 0.56% (n = 360,000); AID 540364;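 active = activation above the average of all compounds screened plus 3 SD, cutoff fixed separately per campaign, cut at about 7.5% in these data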;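 note: 0% = DMSO wells and 100% = 10 µM SAHA wells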
HSF1 inh = HSF1 inhibition. NIH3T3-HGL HSE-luciferase, MG132-induced, luminescence 8 h; hits give low values. activity change, negative = inhibition, % at 7.5 µM (by protocol). actives 0.77% (n = 300,000). AID 2098;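 active = more than half of replicate wells show activity change below -50%, luminescence cut by over half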;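 note: luciferase reports HSF-1 transcriptional activity via heat shock element; 0% = median of DMSO wells and -100% = zero luminescence signal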
DAX1 inh = inhibits human nuclear receptor DAX1. HEK293 Gal4-DAX1 luciferase reporter, luminescence. inhibition, % at 6.75 µM. actives 0.99% (n = 340,000). AID 504766;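 active = inhibition above the mean over all tested compounds plus 3 SD, cut at about 4.2% in these data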;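 note: 0% = DAX1-transfected cells with DMSO and 100% = empty-vector control cells with DMSO; inhibition shows as a rise in luminescence from relieved DAX1 repression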
Target sequence (P51843 207-470 limits assumed): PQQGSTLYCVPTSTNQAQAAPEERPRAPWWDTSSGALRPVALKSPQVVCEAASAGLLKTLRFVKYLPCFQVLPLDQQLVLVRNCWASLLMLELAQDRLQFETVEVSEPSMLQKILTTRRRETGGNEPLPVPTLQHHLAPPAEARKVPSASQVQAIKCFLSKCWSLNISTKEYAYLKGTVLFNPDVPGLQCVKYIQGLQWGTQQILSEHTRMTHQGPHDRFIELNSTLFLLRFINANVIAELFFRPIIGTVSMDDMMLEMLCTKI
HSF1 activator = increases HSF-1 driven luciferase reporter signal; NIH3T3-HGL HSF-1 luciferase reporter, MG132, 8 h; 100% = twice DMSO control signal; activation, % at 9 µM; actives 1.7% (n = 300,000); AID 504408;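 active = mean replicate activation of at least 50% with a set share of replicates each reaching 50%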;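 note: 0% = median of the neutral control wells and 100% = twice that signal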
AHR act cf = confirmation of human aryl hydrocarbon receptor activators. shares compounds with AHR act. human cells, AHR-responsive luciferase reporter, luminescence. activation, % at 9 µM. actives 87% (n = 2,300). AID 2845; in the data active = activation above about 49%;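 note: HepG2 hepatoma cells carrying a DRE-driven firefly luciferase reporter; 0% = vehicle wells and 100% = reference agonist wells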
PXR counter = counter-screen for AHR activators: human PXR activators. shares compounds with AHR act. cell-based PXR reporter, luciferase luminescence. activation, % at 11.6 µM. actives 88% (n = 2,300); in the data active = activation above about 11%;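 note: human hepatoma DPX-2 cells expressing full-length human PXR; 0% = DMSO and 100% = reference agonist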
An asterisk follows results filed as active; ? = inconclusive; . = no result given.

SMILES	AHR act	FXN GAA850 act	HSF1 inh	DAX1 inh	HSF1 activator	AHR act cf	PXR counter
Cc1nnc2c(-c3ccccc3)nc3ccccc3n12	89*	2	0	0	-20	109*	13*
CCNC(=O)C1(C)CCCN(CCOc2ccc(Cl)cc2)C1 (stereo unspecified)	.	-1	.	.	.	.	.
O=C(Cn1c(C(=O)c2ccccc2)nc2ccccc21)c1ccc(Cl)cc1	.	-5	.	1	.	.	.
O=C(Cc1ccccc1)Nc1nc(-c2cccc([N+](=O)[O-])c2)cs1	-9	2	2	0	0	.	.
Cc1cc2nn(-c3ccc(F)cc3)nc2cc1N	109*	3	22	3	36	123*	25*
Cn1c(C(O)c2ccccc2F)nc(Cl)c1Cl (stereo unspecified)	-3	-4	0	0	7	.	.
Cc1c(C(=O)Nc2ccc(Br)cc2)cnn1C	120*	3	5	2	29	136*	23*
O=C1CCC(=O)N1c1ccc(S(=O)(=O)Nc2ccc(Br)cc2)cc1	1	1	4	-1	12	.	.
COc1cccc(CC(NC(C)=O)C(=O)NC2CCN(C(=O)c3ccc(Cl)cc3)CC2)c1 (stereo unspecified)	.	-4	-1	1	5	.	.
O=C(Nc1ccccc1C(=O)O)c1ccc2ccccc2n1	93*	1	13	0	1	130*	32*
Cc1ccc2c(c1)/C(=C/c1ccco1)C(=O)N2	116*	4	6	5.1*	24	99*	23*
CC(C)c1ccccc1NC(=O)Cn1c(/C=C/c2ccccc2)nc2ccccc21	5	.	6	.	11	.	.
O=c1c2ccccc2oc2nc(-c3ccco3)n(-c3ccccc3)c(=O)c12	95*	4	25	0	42	148*	33*
CCOC(=O)C1CCN(CC(C)(C)NS(=O)(=O)c2ccccc2)CC1	-2	1	2	0	3	.	.
CSc1nc(C(=O)N2CCCC(Nc3ccc(C)c(C)c3)C2)cs1 (stereo unspecified)	108*	-2	1	0	1	75*	119*
CN(C)c1ccc(Nc2ncnc3ccc(Br)cc23)cc1	92*	-5	-53*	-1	-54	47	10
COc1ccc(Nc2ncnc3ccc(Br)cc23)cc1OC	86*	-9	-28	1	-33	72*	18*
Cc1cc2ccccn2c1C(=O)Nc1ccc(Cl)cc1	38	2	6	3	24	.	.
O=C(Nc1cccc(Cl)c1)c1ccc(NCC2CCCO2)c([N+](=O)[O-])c1 (stereo unspecified)	91*	3	4	0	6	6	30*
CC(C)c1nc2sc3c(SCCN(C)C)ncnc3c2c2c1CCC2	.	1	.	0	.	.	.
CCOc1ccc2[nH]c3c(NCC(C)C)ncnc3c2c1	100*	1	13	0	2	101*	49*
COc1ccc(CNC(=O)[C@@H](C)NC(=O)C2CCN(C(=O)[C@@H](N)CCSC)CC2)cc1	0	0	0	0	11	.	.
Nc1nc(C(c2ccccc2)c2ccccc2)cs1	2	-1	-8	0	-14	.	.
COC(=O)C(CO)Nc1ncnc2onc(-c3ccc(F)cc3)c12 (stereo unspecified)	2	0	-4	-1	0	.	.
O=Cc1cccc2ccc3cccc(C(=O)O)c3c12	0	0	1	0	11	.	.
SMILES	AHR act	FXN GAA850 act	HSF1 inh	DAX1 inh	HSF1 activator	AHR act cf	PXR counter
O=c1c2[nH]c3cccc(Cl)c3c2ncn1Cc1ccncc1	84*	-1	.	0	.	74*	19*
O=C(COc1ccc2ccccc2c1)N/N=C/C1CC=CCC1 (stereo unspecified)	85*	4	0	0	7	47	12*
O=C(NCCc1ccccc1)c1c[nH]c2c(F)cccc2c1=O	141*	3	11	2	5	130*	83*
CN(C)C(=O)COc1ccc2c3c(c(=O)oc2c1)CCCC3	1	1	3	2	2	.	.
CN(C)S(=O)(=O)Oc1ccccc1C(=O)Nc1cccc(C(F)(F)F)c1	82*	-1	16	0	21	100*	55*
CCc1ccc(S(=O)(=O)c2n[nH]n3c2nc(=O)c2ccccc23)cc1	1	-1	0	0	2	.	.
COCCNc1oc(/C=C/c2ccccc2)nc1C#N	47	5	19	4	36	.	.
NC(=S)N/N=C\c1ccccc1OCc1ccccc1	33	-2	4	0	11	.	.
C=C1CCC2C(C)(C)[C@@H](O)CC[C@@]2(C)[C@@H]1COc1ccc2ccc(=O)oc2c1 (stereo partly specified)	25	1	-2	0	-8	.	.
Cc1cccc(NC(=O)CSc2nc(=O)n(CCN3CCOCC3)c3c2CCCC3)c1C	1	-1	-4	2	3	.	.
Nc1[nH]ncc1C(=O)Nc1cccc(C(F)(F)F)c1	91*	2	-10	0	5	50*	.
COC(=O)c1cc(C(=O)Nc2nnc(C3CC3)s2)cc([N+](=O)[O-])c1	81*	0	-2	0	-5	83*	.
CCCN1CCc2nc(SCC(=O)Nc3ccc(C)c(Cl)c3)[nH]c(=O)c2C1	14	1	-2	0	-14	.	.
CCCCCOc1ccc(Cn2ccnc2)cc1[N+](=O)[O-]	101*	4	-1	-3	14	75*	53*
COc1ccc2sc(-c3ccc(SC)cc3)c(C#CCO)c2c1	85*	1	.	0	.	90*	34*
CCN(CC)c1ccc(NC(=O)c2cccnc2)cc1	0	1	17	0	?	.	.
CCOC(=O)COn1c(=O)c(-c2ccc(F)cc2)[n+]([O-])c2ccccc21	.	0	-3	1	-11	.	.
COc1cc(OC)cc(-c2nnc(SCC(=O)N3CCCCC3)o2)c1	83*	3	5	2	-1	35	72*
O=C(N1CCCCC1)C1(S(=O)(=O)c2ccccc2)CC=CC1	4	0	3	1	8	.	.
CCOC(=O)c1cnc(SC)nc1N	-6	-1	0	0	5	.	.
COc1ccc(NC(=O)Nc2cccnc2)c(OC)c1	91*	-1	-3	-2	-8	115*	12*
O=C(c1ccco1)N(CC1CCCO1)c1nc(-c2ccccc2)cs1 (stereo unspecified)	20	2	3	-1	17	.	.
Cc1c(-c2nc(-c3cccnc3)no2)cccc1[N+](=O)[O-]	88*	2	6	1	23	119*	19*
O=C(CC1C(=O)Nc2ccccc2N1CC(=O)N1CCCC1)Nc1ccc(Br)cc1 (stereo unspecified)	92*	-1	.	0	.	100*	37*
